Bioassay records: PubChem BioAssay, National Center for Advancing Translational Sciences (NCATS)
HCMV antiviral: human cytomegalovirus inhibition; activity change, negative = inhibition, % at 57.5 µM; HFF cells, HCMV-luciferase reporter, 72 h; stronger effect = lower value; AID 1259415; 410,000 compounds, 4.5% hits; in the data active means activity change below about -60%; inconclusive means no clear call, values can overlap the other calls; inactive means above about -39%; further: on the % scale 0 is the no-effect control and ±100 the full control effect
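Luciferase read-out from HCMV-luciferase-infected HFFs (MOI 1 PFU/cell) 72 h post infection at 37C; compounds added after 16 h cell attachment; activity normalized between buffer-only basal and Salinomycin (10uM) inhibitor controls.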
SARS PLP yeast: blocks SARS-CoV papain-like protease in a yeast assay. S. cerevisiae expressing SARS-CoV PLpro, growth rescue. Potency, µM (doses to about 32.9 µM), inactives show top-dose activity, positive = growth rescue, hits mostly activators. 330,000 compounds, 0.19% hits; calls by dose curve; further: potency means the concentration at half of the fitted maximal effect; 0% is about no effect; nearly all actives have a fitted effect of over 55% in size
HCV inhibitor: HCV inhibition; Potency, µM (highest dose often 41.8 µM), for inactives: at the highest dose activity change, negative = inhibition, most hits filed as inhibitors; 340,000 compounds, 3.4% hits; Huh7.5.1 HCVcc-Cre infection, luciferase reporter, 44 h; further: potency means the concentration at half of the fitted maximal effect; on the % scale 0 is the no-effect control and ±100 the full control effect
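Seed cells (1,000/well) for 4 h; treat with compound and infect with HCVcc-Cre, moi about 0.5. Incubate 44 h, then detect luciferase activity.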
Pf growth 48h: inhibits P. falciparum growth in the first generation, 48 h; P. falciparum luciferase growth in erythrocytes, 48 h; Potency, µM (series often up to 28.7 µM), for the others: at the top dose activity change, negative = inhibition, most hits filed as inhibitors; 310,000 compounds, 5.9% hits; AID 504832; further: potency means the concentration at half of the fitted maximal effect; on the % scale 0 is the no-effect control and ±100 the full control effect
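A one-generation exposure of luciferase-tagged malaria parasites in RPMI 1640/Albumax erythrocyte culture, 37 C and 5% CO2. Inhibition is inferred from decreased luminescence after adding detection reagent.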
Sm TGR block: inhibitors of Schistosoma mansoni thioredoxin glutathione reductase; Q962Y6; AID 485364; 360,000 compounds, 3% hits; purified TGR, DTNB reduction, TNB absorbance 405 nm; Potency, µM (titrated, usually from 114 µM), without a hit: at the top dose activity change, negative = inhibition, actives largely listed as inhibitors; further: potency means the concentration at half of the fitted maximal effect; on the % scale 0 is the no-effect control and ±100 the full control effect; nearly all actives have a fitted effect of over 60% in size
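First, TGR (20 nM dispensed) and NADPH were mixed with compound. Second, a 15 min room-temperature incubation followed. Third, further NADPH and then DTNB were added to start the reaction. Finally, TNB absorbance was monitored kinetically.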
Pf growth 96h: P. falciparum growth inhibition at 96 hours; Potency, µM (doses to about 28.7 µM), without a hit: at the top dose activity change, negative = inhibition, most hits filed as inhibitors; AID 504834; 320,000 compounds, 6.9% hits; P. falciparum luciferase reporter growth, 96 h; further: potency means the concentration at half of the fitted maximal effect; on the % scale 0 is the no-effect control and ±100 the full control effect
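96 h incubation, 37 C, 5% CO2, of luciferase-reporter P. falciparum-infected RBCs (2% hematocrit, 0.05% parasitemia final) with test compounds; endpoint luminescence.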
The depositor's hits bear a star; ? = inconclusive; · = not tested or not shown; + = active, no number; ! = not confirmed by another sample; [ ] = dose if it differs, or a comment. Compounds with a hit are over-represented: about 15% of the library has one in this group of screens. Unless noted, the call rests on the fitted dose curve; in most records, active means well fitted curve in the direction sought with a large enough effect; inconclusive means small, poorly fitted or top-dose-only effect, or another doubt; inactive means no such curve, though single readings can be large; an effect the other way counts as inactive or inconclusive.

SMILES | HCMV antiviral | SARS PLP yeast | HCV inhibitor | Pf growth 48h | Sm TGR block | Pf growth 96h
CCOC(=O)c1cc(-c2ccc(C)cc2)n(CCCC(=O)Nc2cc(C)ccc2C)c1 | + | · | · | · | -6% | ·
CCN(CC)c1ccc(C(=C2C=CC(=[N+](CC)CC)C=C2)c2ccc(S(=O)(=O)O)cc2S(=O)(=O)[O-])cc1 | ? | · | 2% | · | · | ·
O=C(NCc1ccccc1)C1CCCN(C(=O)c2ccc(F)cc2)C1 (stereo not drawn) | -33 | -1% | -10% | -6% | 2% | -2%
COc1cccc(NC(=O)c2csc3c2CCCCC3)c1 | 81 | · | · | · | -1% | ·
COCC(=O)O[C@]1(CCN(C)CCCc2nc3ccccc3[nH]2)CCc2cc(F)ccc2[C@@H]1C(C)C | -98* | -1% | ? | 1.5µM* | -22% | 2.4µM*
O=C1/C(=C/c2ccncc2)SC(=S)N1Cc1ccccc1 | -73* | -2% | 7% | -18% | -11% | ?
CC(C)N1CCN(S(=O)(=O)c2ccccc2)CC1 | -16 | -4% | 10% | 12% | 11% | 13%
CCCCC1SC(N)=NC1=O (stereo not drawn) | 2 | · | 8% | · | · | ·
CCOC(=O)CCCSc1nnc(CCCCCN2C(=O)c3cccc4cccc(c34)C2=O)o1 | -20 | 19% | 5% | ? | 3% | 1.9µM*
Cc1cc(C)c(S(=O)(=O)N[C@H]2CC[C@@]34CCCN3C(=O)CCC[C@H]4[C@H]2C)c(C)c1 | 19 | · | · | · | · | ·
NS(=O)(=O)c1ccc2nc(NC(=O)Nc3ccc(F)cc3)sc2c1 | -19 | 4% | -20% | 38% | -5% | 94%
Cc1nn(CCC(=O)NCc2ccc(N(C)C)cc2)c(=O)c2nn(-c3ccccc3)c(C)c12 | -63*! | 0% | -9% | -12% | -8% | ?
Cc1ccc(-n2c(SCC(=O)c3c(N)n(C)c(=O)n(C)c3=O)nc3sc4c(c3c2=O)CCCC4)c(C)c1 | -68* | 2% | ? | 1.2µM* | 3% | 0.83µM*
NS(=O)(=O)c1ccc(CCNc2ccn3nc(-c4ccc(OCCN5CCOCC5)cc4)cc3n2)cc1 | -100* | · | · | · | · | ·
COCCN(C(=O)COC(=O)C1CC1C)c1c(N)n(Cc2ccccc2)c(=O)[nH]c1=O (stereo not drawn) | -36 | 1% | 16% | ? | -3% | 14%
CCOC(=O)c1sc(NC(=O)c2cc(-c3ccccc3)nc3ccccc23)c(C#N)c1C | -95* | 0% | 8% | 31% | -14% | 8%
COc1ccc(S(=O)(=O)Nc2noc3ccccc23)cc1 | 37 | 0% | -1% | 13% | 6% | ?
O=C(CSc1ccccc1)N1CCCC(N2CCN(c3ccc(F)cc3)CC2)C1 (stereo not drawn) | -70* | 1% | 10µM* | ? | 1% | 11%
N#Cc1ccc(OCC(=O)NNC(=S)NC(=O)C2CC2)cc1 | 4 | -4% | -3% | · | · | ·
Cc1ccc(Cn2c(SCC(=O)NCC3CCCO3)nc3ccsc3c2=O)cc1 (stereo not drawn) | 0 | 3% | 8.9µM* | -3% | -1% | 41%
CC(C)OCCCn1c(-c2ccc(Br)cc2)c[nH]c1=S | -14 | 0% | -3% | ? | -6% | 1%
CCCCC1C(=O)N(c2ccccc2)N(c2ccc(O)cc2)C1=O (stereo not drawn) | 51 | · | ? | 9% | 10µM* | 22%
CC1CCCCN1CC(O)COCCC12CC3CC(CC(C3)C1)C2 (stereo not drawn) | -23 | -5% | ? | ? | 5% | 8.3µM*
CCCNc1nc2ccccc2n2c(C)nnc12 | 23 | 0% | -16% | 8% | 8% | 9.3µM*
CSc1ccc(Cn2c(C)c(C(=O)NCc3cccs3)sc2=O)cc1 | 43 | · | · | · | · | ·
SMILES | HCMV antiviral | SARS PLP yeast | HCV inhibitor | Pf growth 48h | Sm TGR block | Pf growth 96h
Cn1c(=O)c2c(nc(NCc3ccccc3)n2Cc2ccccc2)n(C)c1=O | -6 | · | · | · | -2% | ·
CCOC(=O)C1CCCN(CCC(=O)Nc2ccccc2C)C1 (stereo not drawn) | -6 | -1% | -7% | 0% | 67% | -1%
OCCN(CCO)c1ncnc2c1sc1nc(N3CCOCC3)c3c(c12)CCCC3 | -5 | 0% | ? | ? | -2% | -3%[5.75 µM]
COc1ccc(CCN2CCC(CNC(=O)c3cnn(-c4cccc(Cl)c4)c3C3CCN(C(=O)OC(C)(C)C)CC3)CC2)cc1 | -101* | · | · | · | -24% | ·
Cc1ccc(N(C(=O)Cn2nnc(-c3ccc(C)o3)n2)C(C(=O)NC2CCCC2)c2ccncc2)cc1 (stereo not drawn) | -4 | 0% | 19% | 0% | 3% | 10µM*
CC1CCN(C(=O)Cn2cc(SCC(=O)NCc3ccccc3)c3ccccc32)CC1 | -85* | · | · | · | -3% | ·
O=C(NNC(=O)c1ccc2ccccc2c1)c1ccc(Cl)c(Cl)c1 | -28 | · | -11% | · | · | ·
COc1ccccc1NCC(=O)N/N=C/c1cccnc1 | 21 | 0% | · | 0% | -2% | ?
Oc1ccc(Nc2nc(-c3ccccc3F)nc3ccccc23)cc1 | ? | 0% | ? | -20% | 0% | -5%
CCCSc1nc(N2CCOCC2)c2c(c1C#N)CCCC2 | -31 | -15% | 11µM* | -26% | ? | 3%
O=C(CCN1N=C(c2ccccc2)CCC1=O)NCC1COc2ccccc2O1 (stereo not drawn) | -14 | 1% | -9% | -5% | -3% | -22%
O=C(/C=C/c1ccc(Cl)cc1)NC(=S)Nc1ccc(NC(=O)c2ccco2)cc1 | -70* | 2% | ? | -14% | -2% | 15µM*
O=C(NCc1ccc(F)cc1)C(=O)NCC(c1ccco1)S(=O)(=O)c1cccs1 (stereo not drawn) | 13 | · | · | · | 7.9µM* | ·
Cc1ccc(C)c(NC(=O)c2cccc(Oc3ccc([N+](=O)[O-])cc3Cl)c2)c1 | ? | -3% | ? | -7% | -5% | 13µM*
COCCn1c(SCC#N)nnc1-c1ccccc1 | -15 | 4% | -1% | 28% | 3% | ·
CCCCCCNC(=O)c1cc(S(=O)(=O)N2CCc3ccccc32)ccc1F | -69* | -2% | 4% | 3% | 9% | ?
c1ccc(-c2nc3nonc3c3nc4ccccc4n23)cc1 | 3 | -1% | -15% | -5% | -3% | 13µM*
